{"source": "PubChem BioAssay AID2685", "about": "(National Center for Advancing Translational Sciences (NCATS), 2010)", "note": "About 2,100 (0.66%) of roughly 320,000 compounds were called active. About 53% were inconclusive and are not listed. The call rests on the fitted dose curve; in most records, active means well fitted inhibition curve with a large enough effect in the signal ratio, with a control signal flat (not every such curve was filed as active); inconclusive means small, poorly fitted or top-dose-only effect, or effect the other way, or a change in a side signal; inactive means flat fitted curve, though single readings scatter; the % refers to the signal ratio. What follows is part of a selection rich in actives, with near analogues and random picks from the rest. Potency means the concentration at half of the fitted maximal effect."}
{"test": "qHTS Assay for Lipid Storage Modulators in Drosophila S3 Cells;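 on cell number change: cells counted by Cell Tracker Red CMTPX staining in the red channel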", "conditions": "BODIPY lipid droplet fluorescence, 18-24 h, cells fed with added oleic acid; cell number change: measured here: cell count max response; series mostly up to 46.1 µM", "in_short": "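Drosophila S3 cells loaded with oleic acid (400 uM, as added) and compounds at several concentrations; lipid droplets imaged by 488-nm laser-scanning cytometry, 500–530 nm intensity and object ratio to cell channel. Percent activity normalized to 20 uM Triacsin C.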", "units": {"cell number change": "%"}}
{"compound": "CC(C)(C)c1ccc(C(=O)NCC(=O)N2CCCCCC2)cc1", "Potency": "inactive", "cell number change": 5.65}
{"compound": "CCOC(=O)C(NC(=O)NC1CCCCC1)(c1ccccc1)C(F)(F)F", "note": "(stereo not given)", "Potency": "7.31 µM (active)", "cell number change": -7.07}
{"compound": "CC(C)c1nc2ccc(C(=O)O)cc2[nH]1", "Potency": "23.1 µM (active)", "cell number change": -0.0603}
{"compound": "C/C(=N\\NC(=O)c1ccccc1OCc1ccc(F)cc1)c1ccccn1", "Potency": "inactive", "cell number change": -7.7}
{"compound": "COc1ccc(C(=O)Nc2nnc(SCC(=O)NCc3ccco3)s2)cc1OC", "Potency": "inactive"}
{"compound": "CCCCn1c(N)c(N(CC)C(=O)c2ccccc2C(F)(F)F)c(=O)[nH]c1=O", "Potency": "inactive", "cell number change": -2.38}
{"compound": "CC1CCN(C(=O)C2CCCN(c3ncnc4c3nc3n4CCCCC3)C2)CC1", "note": "(stereo not given)", "Potency": "inactive", "cell number change": -11.2}
{"compound": "Cc1cc(Br)ccc1NC(=O)C(C)c1ccc([N+](=O)[O-])cc1", "note": "(stereo not given)", "Potency": "inactive", "cell number change": 6.98}
{"compound": "O=C(NCc1ccccn1)c1ccc2c(=O)n3nc(Nc4ccccc4)sc3nc2c1", "Potency": "4.11 µM (active)"}
{"compound": "CCn1c(=O)cc(SCC(=O)NCc2ccccn2)c2ccccc21", "Potency": "inactive"}
{"compound": "CN(C(=O)c1cccnc1)c1nnc(-c2cccnc2)s1", "Potency": "inactive", "cell number change": -7.8}
{"compound": "O=C(NCC1CCCO1)c1ccc2c(c1)C(=O)N(C1CCCCC1)C2=O", "note": "(stereo not given)", "Potency": "inactive", "cell number change": 2.66}
{"compound": "CC(=O)c1c(C)[nH]c(C(=O)Nc2nccs2)c1C", "Potency": "inactive", "cell number change": 5.23}
{"compound": "Cc1cccc(C)c1NC(=O)C(C)N1CCCC1", "note": "(stereo not given)", "Potency": "inactive", "cell number change": 0.595}
{"compound": "O=C(c1ccccc1)c1ccc(COC(=O)c2cnccn2)cc1", "Potency": "inactive"}
{"compound": "CCCCOC(=O)c1ccc(Nc2ncnc3nc[nH]c23)cc1", "Potency": "inactive", "cell number change": 2.99}
{"compound": "c1ccc(CN(Cc2ccco2)C(c2ccncc2)c2nnnn2C2CCCC2)cc1", "note": "(stereo not given)", "Potency": "inactive"}
{"compound": "Cc1ccc(C(=O)NCCNC(=O)c2ccco2)cc1C", "Potency": "inactive", "cell number change": 19.6}
{"compound": "CN1CCCN(C(=O)c2c(F)cccc2Cl)CC1", "Potency": "1.64 µM (active)", "cell number change": -3.31}
{"compound": "COc1ccc2c(C)cc(N3CCOCC3)nc2c1", "Potency": "4.61 µM (active)", "cell number change": -8.65}
{"compound": "COc1cccc(NC(=O)[C@@H]2CCCN2C(=O)[C@@H]2Cc3ccccc3CN2C(=O)OC(C)(C)C)c1", "Potency": "inactive", "cell number change": -9.43}
{"compound": "COc1ccc(CCNC(=O)C2CCN(C(=O)c3ccc(Cl)cc3)CC2)cc1", "Potency": "inactive", "cell number change": -13.5}
{"compound": "O=c1[nH]c(CN2CCN(c3ccc(F)cc3)CC2)nc2ccccc12", "Potency": "inactive", "cell number change": -21.1}
{"compound": "COc1ccccc1CNC(=O)COC(=O)c1ccc(C)s1", "Potency": "8.2 µM (active)", "cell number change": 8.78}
{"compound": "Cn1c(CC(=O)Nc2cccc(Cl)c2Cl)nnc1SCC(=O)NC1=NCCS1", "Potency": "inactive", "cell number change": 10.7}
{"compound": "CC(C)(C)c1ccc(C(=O)NC2CCN(Cc3ccccc3)CC2)cc1", "Potency": "inactive", "cell number change": 5.06}
{"compound": "CNC(=O)c1ccc(OC2CSC2)cc1", "Potency": "16.4 µM (active)", "cell number change": -3.88}
{"compound": "COc1ccc(CNC(=O)C(c2cccc(C)c2)N(C(=O)c2csnn2)C2CC2)cc1", "note": "(stereo not given)", "Potency": "2.06 µM (active)", "cell number change": 16.2}
{"compound": "Cc1ccccc1N=C1N=C(N)c2ccccc21", "Potency": "inactive", "cell number change": 4.71}
{"compound": "CN(CC(=O)Nc1ccc(F)cc1)C(=O)c1ccc(N2C(=O)CCC2=O)cc1", "Potency": "inactive", "cell number change": 5.41}
{"compound": "CCCCc1ccc(NC(=O)CSc2nc(=O)n(CCCN3CCOCC3)c3c2CCC3)cc1", "Potency": "inactive", "cell number change": 12.5}
{"compound": "CCOc1ccc(NC(=O)CCC(=O)n2nc(C)cc2C)cc1", "Potency": "inactive", "cell number change": 1.15}
{"compound": "CSc1ccccc1NC(=O)CN(c1cccc(C)c1)S(C)(=O)=O", "Potency": "inactive", "cell number change": -13.7}
{"compound": "CC(C)CC(NC(=O)C1CCC(=O)N1C(=O)OCc1ccccc1)C(=O)NC(Cc1ccccc1)C(N)=O", "note": "(stereo not given)", "Potency": "inactive", "cell number change": 10.8}
{"compound": "CCOc1ccc(CCNC(=O)c2cccc(-n3cnnn3)c2)cc1OCC", "Potency": "0.0731 µM (active)", "cell number change": -24.8}
{"compound": "CC(=O)Nc1ccc(OCCCNC(=O)c2c(-c3ccccc3)noc2C)cc1", "Potency": "inactive", "cell number change": -3.99}
{"compound": "CC1CCCCC1NC(=O)CN1C(=O)COc2ccccc21", "note": "(stereo not given)", "Potency": "inactive", "cell number change": -0.697}
{"compound": "COc1ccc(NC(=O)N2CCCC(C(=O)Nc3ccccc3OC)C2)cc1", "note": "(stereo not given)", "Potency": "inactive", "cell number change": 0.427}
{"compound": "COc1ccc(NC2CCCN(C(=O)c3ccncc3)C2)cc1", "note": "(stereo not given)", "Potency": "inactive", "cell number change": -9.17}
{"compound": "CCOC(=O)c1cnc2c(C)c(-c3ccccc3)[nH]n2c1=O", "Potency": "inactive", "cell number change": 6.05}
{"compound": "Cc1ccc(NC(=O)CSc2nnc(-c3ccc(S(=O)(=O)N4CCOCC4)cc3)n2C)cc1", "Potency": "inactive"}
{"compound": "CN(C)Cc1c(C(=O)N/N=C/c2ccccc2OCc2c(F)cccc2Cl)nnn1-c1nonc1N", "Potency": "4.11 µM (active)", "cell number change": 0.435}
{"compound": "N#CC(C(=O)Nc1ccccc1)=C1CCCCC1", "Potency": "inactive"}
{"compound": "Cc1nc2ccccc2n1CSc1ccccc1", "Potency": "inactive", "cell number change": 7.45}
{"compound": "CC1Sc2ccc(S(=O)(=O)NCCc3ccccc3)cc2NC1=O", "note": "(stereo not given)", "Potency": "inactive", "cell number change": -2.36}
{"compound": "CC1=C(C#N)C(NC(=O)C2CCCCC2)(C(F)(F)F)C(=O)N1", "note": "(stereo not given)", "Potency": "inactive", "cell number change": 14.5}
